In PubChem BioAssay (NCATS):
Results filed as inconclusive are left out. Values without a mark were called inactive. Active and inactive are the calls of the source. Calls come from the whole dose curve; as a rule, active = well fitted curve in the direction sought with a large enough effect; inconclusive = small, poorly fitted or top-dose-only effect, or another doubt; inactive = no such curve, though single readings can be large; an effect the other way counts as inactive or inconclusive.
% is set by controls: 0 for no effect and ±100 for the full control effect.

Each molecule was assayed against Metallo-beta-lactamase type 2 (Klebsiella pneumoniae) (UniProt C7C422) (assay: qHTS to identify inhibitors of the New Delhi Metallo-beta-lactamase (NDM): assay validation screen against the NCATS LOPAC Collection (AID 1794843)). Settings: NDM-1 enzyme, nitrocefin hydrolysis, absorbance 485 nm; series mostly up to 38.4 µM; activity change, negative = inhibition: at the top concentration.
Metallo-beta-lactamase type 2 (Klebsiella pneumoniae), sequence (C7C422 whole entry, looked up): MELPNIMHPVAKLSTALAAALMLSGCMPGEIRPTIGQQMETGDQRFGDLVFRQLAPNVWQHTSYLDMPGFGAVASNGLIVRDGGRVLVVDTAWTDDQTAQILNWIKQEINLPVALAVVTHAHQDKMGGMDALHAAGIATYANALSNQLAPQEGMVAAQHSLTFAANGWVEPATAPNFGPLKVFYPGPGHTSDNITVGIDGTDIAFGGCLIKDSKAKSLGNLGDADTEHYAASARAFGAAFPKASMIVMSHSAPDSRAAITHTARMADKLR
Summary of the method: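 Absorbance at 485 nm from nitrocefin turnover (50 uM solution added), read at plateau, gives the read-out. Compounds in DMSO were incubated first with 2 nM final NDM-1 in pH 7.0 HEPES buffer containing 1 uM ZnSO4 and 0.01% Tween20.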
With `CC1CN(S(=O)(=O)c2cccc3cnccc23)CCN1` (stereo not drawn) the “activity change, negative = inhibition” value was -8.36%. With `C[N+]1(C)CCC(OC(=O)C(c2ccccc2)c2ccccc2)CC1` the “activity change, negative = inhibition” value was 2.92%. `COCCOc1cc2nc[nH]c(=O)c2cc1OCCOC` was tested, and the “activity change, negative = inhibition” value was -2.75%.

What follows are molecules tested against Glutathione peroxidase 1 (Homo sapiens) (UniProt P07203) (assay: Primary qHTS Assay for Inhibitors of Recombinant Selenoprotein Glutathione Peroxidase 1 (GPX1) (AID 1845191; note: nearly all actives have a fitted effect of over 65% in size; note: potency is the fitted concentration of half-maximal effect)). Settings: recombinant GPX1, GR-coupled NADPH fluorescence, 15 min; series mostly up to 48.8 µM; activity, negative = inhibition: at the top concentration.
Glutathione peroxidase 1 (Homo sapiens), sequence (P07203 whole entry, looked up): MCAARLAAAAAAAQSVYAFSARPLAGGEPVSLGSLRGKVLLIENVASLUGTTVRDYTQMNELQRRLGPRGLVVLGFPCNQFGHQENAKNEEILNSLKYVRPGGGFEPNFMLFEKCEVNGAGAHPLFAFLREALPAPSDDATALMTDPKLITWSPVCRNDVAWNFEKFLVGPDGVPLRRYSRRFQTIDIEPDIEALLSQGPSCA
Summary of the method: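 GR-coupled assay: compounds preincubated 30 min at room temperature with GPX1, then reaction started with CHP; final 10 nM GPX1, 1 mM GSH, 0.5 mM CHP, 0.5 mM NADPH, 100 nM GR, 0.01% BSA, pH 7.5 Tris buffer. NADPH fluorescence (340/450 nm) read at 0 and 15 min.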
With `CO/N=C(\C(=O)N[C@@H]1C(=O)N2C(C(=O)O)=C(COC(C)=O)CS[C@H]12)c1csc(N)n1` the Potency was 8.06 µM (active). For `Nc1nc(Cl)nc2c1ncn2[C@@H]1O[C@H](CO)[C@@H](O)[C@H]1O`, the “outcome” value was “inactive”. For `Nc1nc(Nc2ccccc2)nc2c1ncn2[C@@H]1O[C@H](CO)[C@@H](O)[C@H]1O`, the “activity, negative = inhibition” value was -34.4%. `NC[C@@H]1O[C@H](C23CC4CC(CC(C4)C2)C3)Cc2c1ccc(O)c2O` was tested, and the “activity, negative = inhibition” value was 2.69%. `Cn1cc(C2=C(c3ccc(Cl)cc3Cl)C(=O)NC2=O)c2ccccc21` was tested, and the Potency was “inactive”. `CN(C)C(N)=NCCC[C@H](N)C(=O)O` was tested, and the “outcome” value was “inactive”. With `O=C(c1cc(O)c(O)c([N+](=O)[O-])c1)c1ccccc1F` the “activity, negative = inhibition” value was -20%. With `CN1CCc2cc(NC(=O)Nc3cccnc3)ccc21` the “activity, negative = inhibition” value was 0.245%. `COc1cccc(OC)c1OCCNCC1COc2ccccc2O1` (stereo not drawn) was tested, and the “activity, negative = inhibition” value was -22.4%. In the case of `COc1cccc(C(=O)NCCN2CCN(c3ccc(Cl)cc3)CC2)c1`, the “activity, negative = inhibition” value is reported as 4.63%. In the case of `CN(C)c1nc(N)c(C(=O)N=C(N)N)nc1Cl`, the “activity, negative = inhibition” value is reported as -27.3%. In the case of `COc1cc(SC)ccc1C(=O)N1CCC(Cc2ccccc2)CC1`, the Potency is reported as “inactive”. In the case of `Brc1cc2c(cc1[C@H]1Nc3ccccc3[C@H]3C=CC[C@H]31)OCO2`, the “activity, negative = inhibition” value is reported as -20%. With `N=c1ccn2c(n1)O[C@H]1[C@H](O)[C@@H](CO)O[C@H]12` the Potency was “inactive”. `NCC1OC(O[C@H]2[C@H](O)[C@@H](OC3C(O)C(N)CC(N)C3OC3OC(CO)C(O)C(O)C3N)O[C@@H]2CO)C(N)C(O)C1O` (stereo partly drawn) was tested, and the “activity, negative = inhibition” value was -33.2%. With `CN1CCc2cccc3c2C1Cc1ccc(O)c(O)c1-3` (stereo not drawn) the “outcome” value was “inactive”. With `O=C(CCSCc1ccco1)NNC(=O)N1Cc2ccccc2Oc2ccc(Cl)cc21` the “outcome” value was “inactive”. For `COc1ccc(-c2cc(=O)c3c(O)c(OC)c(OC)cc3o2)cc1O`, the “outcome” value was “inactive”. With `CCCC(CCC)C(=O)OC1CC2CCC(C1)[N+]2(C)C` (stereo not drawn) the “activity, negative = inhibition” value was -1.27%. With `COc1ccc(C(=O)/C(Cc2cc(OC)c(OC)c(OC)c2)=C(\C(=O)O)c2ccc3c(c2)OCO3)cc1` the “activity, negative = inhibition” value was -15.9%. For `CC1OC1P(=O)(O)O` (stereo not drawn), the “outcome” value was “inactive”. For `S=c1[nH]c(-c2ccccc2)cn1-c1ccccc1`, the “outcome” value was “inactive”. For `OC[C@H]1O[C@@H](n2cnc3c(NC4CCCC4)ncnc32)[C@H](O)[C@@H]1O`, the “outcome” value was “inactive”. For `CC[C@H]1OC(=O)[C@H](C)C(O[C@H]2C[C@@](C)(OC)[C@@H](O)[C@H](C)O2)[C@H](C)[C@@H](OC2O[C@H](C)C[C@H](N(C)C)[C@H]2O)[C@](C)(O)C[C@@H](C)CN(C)[C@H](C)[C@@H](O)[C@]1(C)O` (stereo partly drawn), the “activity, negative = inhibition” value was 0.714%. For `CNCC[C@H](Oc1ccc(C(F)(F)F)cc1)c1ccccc1`, the “outcome” value was “inactive”. In the case of `Nc1nc2ccc(Cl)cc2n2c(-c3ccccc3)nnc12`, the “activity, negative = inhibition” value is reported as -11.4%. With `O=S(=O)(c1cccc2c(I)cccc12)N1CCCNCC1` the Potency was “inactive”. With `COc1ccc(NC(=O)/C=C/c2ccc(Cl)cc2)cc1` the “activity, negative = inhibition” value was -27.8%. In the case of `CCCCCCCCCCCCCCCCCC(=O)O`, the “activity, negative = inhibition” value is reported as 1.93%. For `CN[C@H](CC(C)C)C(=O)N[C@H]1C(=O)N[C@@H](CC(N)=O)C(=O)N[C@H]2C(=O)N[C@H]3C(=O)N[C@H](C(=O)N[C@H](C(=O)O)c4cc(O)cc(O)c4-c4cc3ccc4O)[C@H](O)c3ccc(c(Cl)c3)Oc3cc2cc(c3O[C@@H]2O[C@H](CO)[C@@H](O)[C@H](O)[C@H]2O[C@H]2C[C@](C)(N)[C@H](O)[C@H](C)O2)Oc2ccc(cc2Cl)[C@H]1O`, the Potency was “inactive”. For `COc1ccccc1CNCCCCCCNCCCCCCCCNCCCCCCNCc1ccccc1OC`, the “outcome” value was “inactive”. For `CCN(CC)c1ncnc2c1ncn2[C@@H]1O[C@H](COP(=O)(O)OP(=O)(O)C(Br)(Br)P(=O)(O)O)[C@@H](O)[C@H]1O`, the “outcome” value was “inactive”. In the case of `CC1CN(S(=O)(=O)c2cccc3cnccc23)CCN1` (stereo not drawn), the “activity, negative = inhibition” value is reported as -19.3%. In the case of `C[N+]1(C)CCC(OC(=O)C(c2ccccc2)c2ccccc2)CC1`, the “activity, negative = inhibition” value is reported as -11.7%. With `COCCOc1cc2nc[nH]c(=O)c2cc1OCCOC` the “activity, negative = inhibition” value was -8.64%.
